Reference: the supplement of paper PMC3334620
The full ranking holds about 33,000 sequences; the median of “E-score (-0.5 to 0.5)” is about -0.016, and the highest 2% start at about 0.3. The list comes from a sample in which the highest values are over-represented; it also holds similar and randomly drawn sequences.

Each sequence was assayed against T1, Yer184c (UniProt P39961) (assay: PBM E-score (8-mer binding enrichment) (E-score (-0.5 to 0.5)); higher = stronger / more preferred TF binding). Settings: protein concentration: 100 nM; construct: GST-full length.
T1 sequence: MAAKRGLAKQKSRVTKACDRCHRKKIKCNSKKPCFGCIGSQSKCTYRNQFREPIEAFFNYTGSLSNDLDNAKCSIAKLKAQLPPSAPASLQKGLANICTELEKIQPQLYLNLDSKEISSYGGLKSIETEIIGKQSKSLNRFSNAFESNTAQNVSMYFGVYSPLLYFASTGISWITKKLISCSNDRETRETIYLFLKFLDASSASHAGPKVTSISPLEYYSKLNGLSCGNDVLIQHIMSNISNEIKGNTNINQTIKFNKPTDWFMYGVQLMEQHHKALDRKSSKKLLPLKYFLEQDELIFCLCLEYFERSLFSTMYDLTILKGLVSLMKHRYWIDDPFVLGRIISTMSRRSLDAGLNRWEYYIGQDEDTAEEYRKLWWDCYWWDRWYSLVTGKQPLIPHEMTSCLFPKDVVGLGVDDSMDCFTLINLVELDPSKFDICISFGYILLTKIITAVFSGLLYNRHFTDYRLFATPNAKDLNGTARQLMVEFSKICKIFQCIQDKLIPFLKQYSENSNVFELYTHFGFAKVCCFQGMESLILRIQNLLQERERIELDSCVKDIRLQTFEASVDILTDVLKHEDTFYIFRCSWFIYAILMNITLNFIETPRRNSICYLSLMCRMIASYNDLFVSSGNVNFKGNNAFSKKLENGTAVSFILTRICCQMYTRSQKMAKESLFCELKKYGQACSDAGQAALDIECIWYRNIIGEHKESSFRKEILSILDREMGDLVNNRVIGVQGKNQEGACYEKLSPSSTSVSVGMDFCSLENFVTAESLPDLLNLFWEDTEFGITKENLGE
Description: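 Universal 'all 10-mer' protein binding microarrays (Agilent AMADID 015681) probed with GST-tagged S. cerevisiae TFs (full-length or DBD) made by in vitro transcription/translation (PURExpress), about 100-200 nM. Bound TF was detected with fluorescent anti-GST. Each ungapped 8-mer (which stands for itself and its reverse complement) is scored by the PBM enrichment score (E-score), a modified Wilcoxon-Mann-Whitney statistic from -0.5 to +0.5, computed with the Universal PBM Analysis Suite. Scale: above 0.35 generally sequence-specific binding.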

Sequence	PBM E-score
AATGAGAT	0.127
GAGCCCGA	0.0143
AGAGGTGA	-0.148
TACGGGAA	0.142
CCCGAGGC	-0.013
TATCCGAA	0.386
AAATGCTT	0.0617
CAGTTGAC	-0.0401
AGCGCCGA	0.357
AAGCTATC	0.191
AGCGCCCG	0.113
GGCCGACC	0.028
CGCTTTTC	-0.0353
CCGGGTTC	0.356
AACCAAAC	-0.103
TTAATTAA	-0.041
CCCGGGAA	0.272
AGGCTAAA	-0.0661
GTCGGAGA	0.158
ACCCGGAG	0.348
CCGAATGA	0.321
GTTGGAGA	0.0278
AAAAACAG	0.115
GCAAGGGC	-0.274
CCGCGGAC	0.295

Sequence	PBM E-score
GATAAAAC	0.305
CGGAACCA	0.338
TGACGGAA	0.17
AACCTAAG	-0.181
TCGCCAAA	-0.0461
GGGCATTA	-0.199
CTATATCC	-0.119
TCCCGGAA	0.391
GTCGCCGA	0.219
GGAGTTGA	0.0129
CGGCTCAC	0.183
CACATTCG	0.097
AATGCCGC	0.199
AACGTAAG	-0.122
GATGCCAA	-0.105
ATGCCCCG	-0.139
ACCCGAAA	0.169
ATATCCGA	0.343
CTCTTAGA	0.0666
GCTGTTAC	-0.0967
ACCCGGTA	0.183
TCTCAAGA	-0.0209
AAGCGCCT	-0.14
CATGCCGG	0.366
CATGGAGC	-0.175

Sequence	PBM E-score
CCGGTAAG	0.369
GGCAGGTA	-0.0757
AATGCCGA	0.378
TATTAATA	-0.00461
CCGGAACC	0.363
CGTGCGCC	0.0367
GCGCAAGA	0.188
GGCATACC	-0.214
CAATATAA	0.243
ATTTCCAG	0.0278
TATAATAA	0.324
CTTCGGCA	0.333
AATCCGGG	0.269
AAGCGAGT	0.225
CGGCCACA	0.194
AATAACGA	0.068
CATCCGCA	0.108
GTGCCGGA	0.305
ACCGAAAT	0.218
CCGCGGCG	0.326
CCACCGGC	0.146
TGCAAAAA	0.00535
CGAAACTA	0.0737
TATCGGAA	0.351
AATCGGGT	0.173

Sequence	PBM E-score
CAATCCGA	0.184
CGGACAAC	0.373
AATGCCGG	0.35
AACAACCT	-0.0961
GATATATC	0.266
ACCGGCCG	0.413
GAATCCCA	-0.0522
ATGAAGGC	-0.0969
CCGCGGTA	0.345
GCCGGACC	0.214
CCTAAGTA	0.106
ACAGTAGT	-0.0892
ACAAGTAG	-0.201
CCGACTAG	-0.036
AGCCGGAC	0.339
GATGTTCC	0.239
TAATCATA	0.157
TCCGGAGA	0.397
CGAACACG	0.172
GTCATTCA	0.0449
CCCTACCC	-0.256
AAATATCG	0.194
TTCAGAAA	0.0478
CAATTCCA	-0.0791
AAAGCGTT	-0.0919

Sequence	PBM E-score
AGATCTAA	0.0189
CTCGAAAA	-0.0323
GGCCATAA	-0.102
GCCGAGAA	0.368
ATTGCCAG	-0.0205
ACTGCAAA	0.0905
AGGAGCCG	0.0636
GAGCCGGA	0.328
CGCCGGAC	0.28
ACCGGATG	0.307
CCGAAAAG	0.31
AGCGCCGG	0.351
AGGCGGCA	-0.0565
GTAACGGA	0.304
AAAAATAA	0.237
ATCAGTAA	0.166
AACCGGTT	0.359
GATTGAGC	0.109
AATCGGAT	0.327
AATCTAAT	0.0331
GTTTTAAA	0.131
AGTGCCAG	-0.28
CCCCGGCA	0.0621
AATTATCG	0.305
AGACCCCG	0.08

Sequence	PBM E-score
AATAACCA	0.0129
CTATGATA	0.162
CAATTGCG	-0.0249
CCTTCTAG	-0.237
TACCGGTA	0.23
GAGAGGGC	-0.293
AGGGTGAA	-0.136
TAGCTCCA	-0.0638
CACAAGCC	-0.0115
AGATTCCC	-0.0681
CAATTCAG	-0.0853
CAACGGAG	0.0267
ACAAAACT	0.144
GATTTCGC	0.312
GGAGGGCC	-0.308
CTGCCGTA	-0.00407
CACTTCTG	-0.207
CCACAGTA	-0.1
CCCGAACC	0.0911
CATGGTGC	-0.169
GCCGGCTA	0.266
CCGACTTA	0.304
CTACATAG	0.0225
AAAAATGT	0.0248
AACCGGGT	0.202

Sequence	PBM E-score
TGCCCGAA	0.0801
AATATCCC	-0.0444
CCCGAGCC	0.155
TACGCTAA	0.0349
TGGCTCAA	-0.0833
CCGTGCGA	0.166
ACGTCAAG	-0.124
ATGCGGCG	0.0251
GGCTGAAC	0.0871
ACCCTAGC	-0.109
ATCAAGTC	-0.0287
CAGGGGAA	-0.196
CTTCCGGC	0.343
ATCCGGAA	0.418
CTATAACA	-0.0394
GAGGTCGA	-0.158
AAACGGAG	0.152
CGTCCCCC	-0.275
ACCGGAGG	0.144
GCAGGGCA	-0.0295
ACGCAATA	0.135
GAACACCC	-0.0175
